Test results taken from PubChem BioAssay (NCI).
This is part of a sample that, as a whole, favours compounds with a hit. Of some 83,000 tested, about 20% had one in any assay.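 Single-dose data. Exposure time 48 hours. Values below 10 considered active.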 A number with no mark means an inactive call. Calls of active or inactive are those of the source.

tested on: A498 renal; experiment: NCI-60 one-dose screen, 48 h (100 = growth as untreated, 0 = no growth, -100 = all killed); settings: 10 µM unless noted

For O=C(Nc1cccc(-n2ccc3c(NC(=O)c4ccccc4)nccc32)c1)Nc1cc(C(F)(F)F)cc(C(F)(F)F)c1, which growth is on record?
Its growth is 16.4%.

Nc1nccc2c1ccn2-c1cccc(NC(=O)c2ccc(N3CCOCC3)c(C(F)(F)F)c2)c1 was tested. Which growth did it give?
The growth was -12.9% (active).

COc1ccc(-c2nn(-c3ccc(NC(=O)Nc4cc(C(F)(F)F)cc(C(F)(F)F)c4)cc3)cc2-c2ccncc2)cc1Cl was tested. Which growth did it give?
The growth was 0.688% (active).

Which growth does the source give for CN(C)CCS(=O)(=O)Nc1cc(-c2ccc3ncnc(Nc4ccc(F)c(Cl)c4)c3c2)cnc1Cl here?
The growth was -78% (active).

For O=C(CSc1nnc(-c2cc3c([nH]c4ccccc43)c(-c3cccc(O)c3)n2)n1-c1ccccc1)c1ccccc1, which growth is on record?
The growth was 67%.

Which growth does the source give for O=C(Nc1cccc(-n2ccc3c(NC(=O)c4ccccc4)nccc32)c1)c1cc(N2CCOCC2)cc(C(F)(F)F)c1 here?
Its growth is 6.2% (active).

With CCC1(C(N)=O)CC2C=CC1CC2 (stereo unspecified) as the compound, how does the growth read?
Its growth is 95.7%.

O=C1c2ccccc2OC=C(c2ccccc2)N1CCCCN1CCCCC1 was tested. Which growth did it give?
The growth was 87.1%.

Which growth does the source give for O=S(=O)(Nc1cccc2cc(OS(=O)(=O)c3ccccc3)ccc12)c1ccccc1 here?
The growth was 48.6%.

With COc1cc(CN(c2ccc(Cl)cc2)C2OC(=O)c3ccccc32)cc(OC)c1OC (stereo unspecified) as the compound, how does the growth read?
Its growth is 40%.

Which growth does the source give for O=C(Nc1ccc(-n2ccc3c(NC(=O)c4ccccc4)nccc32)cc1)c1cccc(C(F)(F)F)c1 here?
The growth was 39%.

With O=C(Nc1ccc(-n2ccc3c(NC(=O)c4ccccc4)ncnc32)cc1)Nc1cccc(Cl)c1Cl as the compound, how does the growth read?
Its growth is 12%.

How did the growth turn out when CC1OC(n2c3ccccc3c3c4c(c5c6ccccc6[nH]c5c32)C(=O)N(CCN[C@@H]2CCC[C@H]2N)C4=O)CC(O)C1O (stereo partly specified) was run?
The growth was 48.3%.

Which growth does the source give for O=C(Nc1cccc(-n2ccc3c(NC(=O)c4ccccc4)nccc32)c1)c1cccc(C(F)(F)F)c1 here?
The growth was 7.75% (active).

How did the growth turn out when CC(=O)c1cc2c(c(O)c1C)C(=O)C(=O)c1c(O)cccc1-2 was run?
The growth was -80.6% (active).

How did the growth turn out when O=C1OC(N(Cc2ccc(Cl)cc2)c2ccccc2)c2ccccc21 (stereo unspecified) was run?
The growth was 90.1%.

For COc1ccc(Cn2cc3c(c2-c2cc(OC)c(OC)c(OC)c2)CCc2c(CO)noc2-3)cc1, which growth is on record?
Its growth is 18.2%.

With O=C1C(Cl)=C(Nc2ccccc2)C(=O)C(Cl)=C1Nc1ccccc1 as the compound, how does the growth read?
The growth was 78.6%.

Which growth does the source give for O=S(=O)(CCN1CCOCC1)Nc1cncc(-c2ccc3ncnc(Nc4ccc(F)c(Cl)c4)c3c2)c1 here?
The growth was 73.1%.

COC1=C(OC)C(=O)C=CC1=O was tested. Which growth did it give?
Its growth is 120%.

For O=C(NCCNc1nccc(-c2c(-c3cccc(O)c3)nc3sccn23)n1)Nc1cc(C(F)(F)F)cc(C(F)(F)F)c1, which growth is on record?
Its growth is 86%.

For CCn1c(SC)nnc1-c1cc2c([nH]c3ccccc32)c(-c2cccc(O)c2)n1, which growth is on record?
The growth was -2.24% (active).

How did the growth turn out when C=CC(=O)Nc1cccc(Nc2nc(Nc3ccc(OCCOC(F)F)cc3)ncc2F)c1 was run?
Its growth is -35.4% (active).

How did the growth turn out when NC(=O)C1=C[C@H]2[C@H]3C=C[C@@]2(O)C(=O)O[C@@H]3O1 was run?
The growth was 81.3%.

O=C(Nc1ccc(-n2ccc3c(NC(=O)c4ccccc4)ncnc32)cc1)Nc1ccc(Cl)c(C(F)(F)F)c1 was tested. Which growth did it give?
Its growth is 18.3%.

With COc1ccccc1NC(=O)COc1ccc(/C=C2/Oc3cc4occc4c(OC)c3C2=O)cc1OC as the compound, how does the growth read?
The growth was 99%.

Which growth does the source give for O=C(Nc1ccc(-n2cc(-c3ccncc3)c(-c3ccc(O)c(Cl)c3)n2)cc1)Nc1cc(C(F)(F)F)cc(C(F)(F)F)c1 here?
Its growth is 65.9%.

How did the growth turn out when c1ccc(CNCCN(CCNCc2ccccn2)Cc2ccc3ccccc3c2)nc1 was run?
The growth was -17.5% (active).

How did the growth turn out when O=[N+]([O-])c1ccccc1NC1c2ccccc2Oc2ccccc21 was run?
The growth was 10.7%.

Which growth does the source give for C=CCn1c(SCC(=O)Nc2ccc(C(=O)/C=C/c3cc(OC)c(OC)c(OC)c3)cc2)nnc1-c1ccc(OC)cc1 here?
Its growth is -3.03% (active).

O=C(NCCNc1nccc(-c2c(-c3cccc(O)c3)nc3sccn23)n1)c1ccccc1O was tested. Which growth did it give?
The growth was 104%.
